High-throughput results as filed in PubChem BioAssay.
This is a sample that favours compounds with a hit; in the whole collection about 21% have one here.
Shiga inhibitor = A qHTS for Small Molecule Inhibitors of Shiga Toxin; Vero cells, Shiga toxin protein synthesis inhibition reporter; inhibition, % at 38.7 µM; 290,000 tested, 9.2% active; AID 2315, 2010; in the data active = inhibition mostly above about 28%, no sharp cut-off; inactive = mostly below about 43%; also: 0% is about no effect
Pf growth 48h = Primary qHTS for delayed death inhibitors of the malarial parasite plastid, 48 hour incubation; Potency, µM (top dose mostly 28.7 µM), for the others: at the top dose activity change, negative = inhibition, most hits filed as inhibitors; AID 504832, 2011; P. falciparum luciferase growth in erythrocytes, 48 h; 310,000 tested, 5.9% active; active = well fitted inhibition curve with a large enough effect; inconclusive = small, poorly fitted or top-dose-only effect, or another doubt; inactive = no such curve, though single readings can be large or run the other way; also: potency is read from the fitted curve at half-maximal effect; % is scaled to controls: 0 for no effect and ±100 for the full control effect
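First compound was added to culture medium, then infected red cells at 0.1% parasitemia and 2% hematocrit (final). After incubation at 37 C under 5% CO2, luciferase detection reagent was dispensed and light output recorded.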
SARS PLpro yeast = qHTS of Yeast-based Assay for SARS-CoV PLP; AID 485353, 2010; S. cerevisiae expressing SARS-CoV PLpro, growth rescue; 330,000 tested, 0.19% active; Potency, µM (series often up to 32.9 µM), without a hit: top-dose activity, positive = growth rescue, hits mostly activators; also: potency is read from the fitted curve at half-maximal effect; 0% is about no effect; nearly all actives have a fitted effect of over 55% in size
NS1 function inh = qHTS Assay for Inhibitors of Influenza NS1 Protein Function | Potency, µM (series often up to 46.1 µM), without a hit: at the top dose activity, positive = more growth | 270,000 tested, 0.4% active; also: potency is read from the fitted curve at half-maximal effect; actives are rising curves; nearly all actives have a fitted effect of over 50% in size
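Recovery from NS1-induced slow growth read by OD600 in budding yeast switched to galactose assay medium (pH 6.0, -URA) at 1:100 dilution. Compound 23 nl per well; the matching strain lacking NS1 serves as control.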
Pf growth 96h = Primary qHTS for delayed death inhibitors of the malarial parasite plastid, 96 hour incubation | P. falciparum luciferase reporter growth, 96 h | 320,000 tested, 6.9% active | Potency, µM (top dose mostly 28.7 µM), for the others: at the top dose activity change, negative = inhibition, usual class: inhibitors | AID 504834, 2011; active = well fitted inhibition curve with a large enough effect; inconclusive = small, poorly fitted or top-dose-only effect, or another doubt; inactive = no such curve, though single readings can be large or run the other way; also: potency is read from the fitted curve at half-maximal effect; % is scaled to controls: 0 for no effect and ±100 for the full control effect
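Two-generation exposure (96 h) targets delayed-death phenotype. Reporter parasites carrying integrated firefly luciferase, in red cells at 2% hematocrit and 0.05% parasitemia final, kept at 37 C, 5% CO2; luminescence loss indicates inhibition.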
Cycloheximide cs = Cycloheximide Counterscreen for Small Molecule Inhibitors of Shiga Toxin. cell reporter, cycloheximide protein synthesis inhibition counterscreen. max response, %. 300,000 tested, 12% active. AID 2314, 2010; in the data active = max response mostly above about 13%, no sharp cut-off; inactive = mostly below about 14%; also: read at 38.3 µM for the half of the compounds with a filed dose; 0% is about no effect
An asterisk follows results filed as active; [ ] = remark or other dose. Unless noted, calls follow the shape of the full dose curve.

How did O=C(C1CCC(Cn2c(=S)[nH]c3ccccc3c2=O)CC1)N1CCN(c2ccccc2)CC1 (configuration not stated) do in these assays?
NS1 function inh: -10%

Results for CN1CCN(S(=O)(=O)c2ccc(NC(=O)c3cccc(F)c3)cc2)CC1 ?
Shiga inhibitor: 20; Pf growth 48h: 5%; SARS PLpro yeast: -1%; NS1 function inh: -5%; Pf growth 96h: -1%; Cycloheximide cs: -2

Results for COc1ccc(NC(=O)c2ccc3ncsc3c2)cc1 ?
Shiga inhibitor: 114*; Pf growth 48h: 2%[0.00184 µM]; SARS PLpro yeast: 0%; NS1 function inh: -6%; Pf growth 96h: 282%; Cycloheximide cs: 58*

What do the screens show for `CCOC(=O)C(NCc1ccc(F)cc1)(NC(=O)c1ccccc1)C(F)(F)F` (configuration not stated)?
Shiga inhibitor: -2; Pf growth 48h: -20%; SARS PLpro yeast: -21%; NS1 function inh: -15%; Pf growth 96h: 10µM*; Cycloheximide cs: -1

What do the screens show for `O=C(O)CSc1nnc(-c2ccc3c(c2)OCO3)o1`?
Shiga inhibitor: 50; Pf growth 48h: -11%; SARS PLpro yeast: -4%; NS1 function inh: 5%; Cycloheximide cs: -2

What do the screens show for `COc1ccc(CNC(=O)CSc2nc3ccc(C)cc3[nH]2)cc1`?
Shiga inhibitor: 30; Pf growth 48h: 33%; SARS PLpro yeast: 0%; NS1 function inh: -1%; Pf growth 96h: 17%; Cycloheximide cs: 26*

What do the screens show for `CC(C)C[C@@]12C(=O)N(c3cccc(Cl)c3)C(=O)N1[C@H](c1ccc(Cl)cc1)[C@@H]1C(=O)N(C3CCCCC3)C(=O)[C@@H]12`?
Pf growth 48h: inconclusive; SARS PLpro yeast: -8%; Pf growth 96h: 64%

Results for O=C(Cc1c(Sc2ccccc2)c2ccccc2n1Cc1ccccc1)NCCO ?
Shiga inhibitor: -10; Pf growth 48h: inconclusive; SARS PLpro yeast: -3%; NS1 function inh: 17%; Pf growth 96h: inconclusive; Cycloheximide cs: -5

How did C/C(=N\Nc1nc(C(C)(C)C)cs1)c1ccccc1 do in these assays?
Shiga inhibitor: 135*; Pf growth 48h: 26%; SARS PLpro yeast: -8%; NS1 function inh: -5%; Pf growth 96h: -15%; Cycloheximide cs: 57*

What do the screens show for `Cc1cc(C(=O)Nc2c(C)n(C)n(-c3ccccc3)c2=O)c2ccccc2n1`?
Shiga inhibitor: -13; Pf growth 48h: -4%; SARS PLpro yeast: -9%; NS1 function inh: -3%; Pf growth 96h: 41%; Cycloheximide cs: -2

Results for Cc1ccc(S(=O)(=O)N(C)c2ccc(C(=O)N(CC(C)C)C3CCS(=O)(=O)C3)cc2)cc1 (configuration not stated) ?
Pf growth 48h: inconclusive; SARS PLpro yeast: -5%; Pf growth 96h: inconclusive

Results for COc1ccccc1-c1oc2ccccc2c1C#CC1(O)CCCCC1 ?
SARS PLpro yeast: 1%

Results for Cc1nc2ccc(NC(=O)COc3ccccc3[N+](=O)[O-])cc2s1 ?
Shiga inhibitor: 29; Pf growth 48h: 3%; SARS PLpro yeast: -2%; Pf growth 96h: 25%; Cycloheximide cs: 16

How did COc1cccc(CNCc2ccc(C(=O)O)cc2)c1OC do in these assays?
Shiga inhibitor: -8; Pf growth 48h: 13%; SARS PLpro yeast: 0%; NS1 function inh: -3%; Pf growth 96h: 20%; Cycloheximide cs: 5

Results for O=C(Nc1nc(COc2ccccc2)cs1)C1CCC1 ?
Shiga inhibitor: 89*; Pf growth 48h: 406%; SARS PLpro yeast: -9%; NS1 function inh: -12%; Pf growth 96h: inactive; Cycloheximide cs: 37*

What do the screens show for `O=C(c1cc(COc2ccc(F)cc2Cl)on1)N(CCO)Cc1cccs1`?
Shiga inhibitor: 49; Pf growth 48h: 19%; SARS PLpro yeast: -3%; NS1 function inh: -25%; Pf growth 96h: 18%; Cycloheximide cs: 20*

How did CC(C)CC1c2[nH]c3ccccc3c2CCN1C(=O)C1CCOCC1 (configuration not stated) do in these assays?
Shiga inhibitor: 6; Pf growth 48h: 4.7µM*; SARS PLpro yeast: -1%; NS1 function inh: -5%; Pf growth 96h: 4%; Cycloheximide cs: -3

What do the screens show for `CSc1ccc(/C=N/NC(=O)c2cccc(O)c2)cc1`?
Shiga inhibitor: 76; Pf growth 48h: 152%; SARS PLpro yeast: -9%; NS1 function inh: 2%; Pf growth 96h: 98%; Cycloheximide cs: 27*

How did CC(C)=CCC/C(C)=C/CC(C)(C)CNCCN1CCNCC1 do in these assays?
Shiga inhibitor: -7; Pf growth 48h: 4.7µM*; SARS PLpro yeast: -7%; NS1 function inh: 3%; Pf growth 96h: 4.7µM*; Cycloheximide cs: -4

How did Cc1noc2nc(-c3cccs3)cc(-c3nnc4n3CCCCC4)c12 do in these assays?
Shiga inhibitor: -16; Pf growth 48h: 16%; SARS PLpro yeast: -1%; NS1 function inh: -7%; Pf growth 96h: 12µM*; Cycloheximide cs: -2

Results for CCOC(=O)Nc1ccc2c(c1)N(C(=O)CN1CCN(C)CC1)c1ccccc1S2 ?
Shiga inhibitor: -4; Pf growth 48h: 9.3µM*; SARS PLpro yeast: 4%; NS1 function inh: -11%; Pf growth 96h: 124%; Cycloheximide cs: -1

How did O=[N+]([O-])c1ccc(C(O)C23CN4CN(CN(C4)C2)C3)cc1 (configuration not stated) do in these assays?
Shiga inhibitor: 16; Pf growth 48h: -3%; SARS PLpro yeast: 0%; Pf growth 96h: inconclusive; Cycloheximide cs: 0

How did C=CCn1c2ccccc2c2nnc(SC(CC)C(=O)Nc3sc4c(c3C#N)CCCC4)nc21 (configuration not stated) do in these assays?
Shiga inhibitor: 7; Pf growth 48h: -16%; SARS PLpro yeast: -6%; NS1 function inh: 4%; Cycloheximide cs: 24*

Results for Cn1cc(S(=O)(=O)N2CCCC2)cc1C(=O)N1CCN(c2ccccc2)CC1 ?
Shiga inhibitor: 11; Pf growth 48h: inconclusive; SARS PLpro yeast: -6%; NS1 function inh: 9%; Pf growth 96h: 19%; Cycloheximide cs: -2

How did COc1ccc(S(=O)(=O)NCC2CCCN(Cc3ccccc3C)C2)cc1 (configuration not stated) do in these assays?
Shiga inhibitor: -5; Pf growth 48h: 13%; SARS PLpro yeast: 0%; NS1 function inh: 2%; Pf growth 96h: -1%; Cycloheximide cs: -2

What do the screens show for `Cc1ccc(S(=O)(=O)N2CCCOC2CNC(=O)C(=O)NCCc2c[nH]c3ccccc23)cc1` (configuration not stated)?
Shiga inhibitor: 96*; Pf growth 48h: inconclusive; SARS PLpro yeast: -5%; NS1 function inh: inconclusive; Pf growth 96h: 13µM*; Cycloheximide cs: 73*

How did COC(=O)c1ccc(COc2ccc(C=O)cc2)o1 do in these assays?
Shiga inhibitor: 12; Pf growth 48h: 13%; SARS PLpro yeast: 4%; NS1 function inh: -64%; Pf growth 96h: -17%; Cycloheximide cs: 8

Results for COc1ccccc1NC(=O)c1ccccc1C(=O)Nc1ccccc1OC ?
Shiga inhibitor: -2; Pf growth 48h: 13%; SARS PLpro yeast: -9%; NS1 function inh: 2%; Pf growth 96h: -2%; Cycloheximide cs: -3

What do the screens show for `N=C1C(c2ccccc2)=C(O)CN1c1cccc(O)c1`?
Shiga inhibitor: 13; Pf growth 48h: 34%; SARS PLpro yeast: -3%; Pf growth 96h: 10%; Cycloheximide cs: 3
